This is an account of results in PubChem BioAssay.

Active and inactive are the calls of the source.

In assay [1] the test system is Plasmodium falciparum Sir2 (PF13_0152, Sir2A). Description: pfSir2 binders on small-molecule microarrays, primary screen, biochemical, small-molecule microarray, 635 nm fluorescence (AID 1098).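 Further: score merges spot fluorescence intensity with its signal-to-noise ratio.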 Conditions: small-molecule microarray binding, fluorescence 635 nm; higher = more signal.
Assay [2] can be described thus: small-molecule microarray binders of probe aDKK1, primary screen, biochemical, biotinylated probe, 635/667 nm fluorescence (AID 1099).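 Further: score merges 667nm spot fluorescence with signal to noise across triplicate slides; reference of the scale not given here.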 Conditions: higher = more signal.
Assay [3] in a line: small-molecule microarray binders of probe aCHRDL2, primary screen, biochemical, biotinylated probe, 635/667 nm fluorescence (AID 1100). Conditions: higher = more signal.
A short description of assay [4]: splicing luciferase reporter signal modulators, primary screen, spliceosome inhibition project, cell-based, HEK293, splice +/- reporter (AID 1101).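 Further: HEK293 cells carrying a splicing-competent luciferase reporter gene; test concentration not given here.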 Conditions: luminescence, 24 h, higher = more signal, called active from +8 up or from −8 down. Background: In a reporter assay the amount or activity of a reporter protein is the signal.
The target in assay [5] is Fibroblast growth factor 10 (Homo sapiens) (UniProt O15520). Description: FGF10 binders on small-molecule microarrays, primary screen, biochemical, small-molecule microarray, 635 nm fluorescence (AID 1102). Conditions: FGF10 binding, fluorescence 635 nm, higher = more signal.
Chain of Fibroblast growth factor 10 (Homo sapiens) (O15520 whole entry, looked up): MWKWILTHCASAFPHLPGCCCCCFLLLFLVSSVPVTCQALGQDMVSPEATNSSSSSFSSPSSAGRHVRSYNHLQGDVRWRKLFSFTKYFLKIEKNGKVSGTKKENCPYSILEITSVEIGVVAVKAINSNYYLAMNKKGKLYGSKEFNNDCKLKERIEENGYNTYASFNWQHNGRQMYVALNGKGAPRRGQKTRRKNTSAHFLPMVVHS
For assay [6], the system named is glycogen synthase kinase-3 (GSK3A per assay name; protocol says GSK3B). Description: GSK3 binders on small-molecule microarrays, primary screen, biochemical, small-molecule microarray, 635 nm fluorescence, GSK3A (AID 1103). Further: the record names both GSK3A and GSK3B. Conditions: small-molecule microarray binding, fluorescence 635 nm; higher = more signal.
Assay [7] has as its target Epidermal growth factor receptor (Homo sapiens) (UniProt P00533). Description: EGFR binders on small-molecule microarrays, primary screen, biochemical, small-molecule microarray, 635 nm fluorescence (AID 1104).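 Further: score merges 667 nm emission intensity with spot signal to noise over triplicate slides.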 The note with it: EGFR binding, higher = more signal.
Assay [8] addresses Follistatin-related protein 3 (Homo sapiens) (UniProt O95633). Description: FSTL3 binders on small-molecule microarrays, primary screen, biochemical, small-molecule microarray, 635 nm fluorescence (AID 1105).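 Further: score merges emission near 667 nm and signal to noise per printed spot across three slides.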 The note with it: FSTL3 binding, higher = more signal.
For assay [9], the target named is Dickkopf-related protein 1 (Homo sapiens) (UniProt O94907). Kind of assay: DKK1 binders on small-molecule microarrays, primary screen, biochemical, small-molecule microarray, 635 nm fluorescence scan (AID 1106).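 Further: score merges emission near 667 nm with signal to noise over three replicate slides.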 The note with it: DKK1 binding, higher = more signal.
Chain of Dickkopf-related protein 1 (Homo sapiens) (O94907 whole entry, looked up): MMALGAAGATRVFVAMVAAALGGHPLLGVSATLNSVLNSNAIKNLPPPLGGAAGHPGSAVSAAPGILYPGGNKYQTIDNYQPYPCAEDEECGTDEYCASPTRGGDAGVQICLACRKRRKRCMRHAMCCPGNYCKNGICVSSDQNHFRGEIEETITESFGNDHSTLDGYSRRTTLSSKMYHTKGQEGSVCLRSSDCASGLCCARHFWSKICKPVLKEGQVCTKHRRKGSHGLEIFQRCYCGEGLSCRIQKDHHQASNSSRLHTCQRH
The subject of assay [10] is Inhibin beta A chain (activin A). Description: INHBA (activin A) binders on microarrays, primary screen, biochemical, small-molecule microarray, 635 nm fluorescence scan (AID 1107).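 Further: mouse activin A protein probed at 4.33 µg/mL on printed slides; score merges bound-protein fluorescence near 667 nm with spot signal-to-noise.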 Conditions: small-molecule microarray binding, higher = more signal.

Chain of Epidermal growth factor receptor (Homo sapiens) (P00533 whole entry, looked up): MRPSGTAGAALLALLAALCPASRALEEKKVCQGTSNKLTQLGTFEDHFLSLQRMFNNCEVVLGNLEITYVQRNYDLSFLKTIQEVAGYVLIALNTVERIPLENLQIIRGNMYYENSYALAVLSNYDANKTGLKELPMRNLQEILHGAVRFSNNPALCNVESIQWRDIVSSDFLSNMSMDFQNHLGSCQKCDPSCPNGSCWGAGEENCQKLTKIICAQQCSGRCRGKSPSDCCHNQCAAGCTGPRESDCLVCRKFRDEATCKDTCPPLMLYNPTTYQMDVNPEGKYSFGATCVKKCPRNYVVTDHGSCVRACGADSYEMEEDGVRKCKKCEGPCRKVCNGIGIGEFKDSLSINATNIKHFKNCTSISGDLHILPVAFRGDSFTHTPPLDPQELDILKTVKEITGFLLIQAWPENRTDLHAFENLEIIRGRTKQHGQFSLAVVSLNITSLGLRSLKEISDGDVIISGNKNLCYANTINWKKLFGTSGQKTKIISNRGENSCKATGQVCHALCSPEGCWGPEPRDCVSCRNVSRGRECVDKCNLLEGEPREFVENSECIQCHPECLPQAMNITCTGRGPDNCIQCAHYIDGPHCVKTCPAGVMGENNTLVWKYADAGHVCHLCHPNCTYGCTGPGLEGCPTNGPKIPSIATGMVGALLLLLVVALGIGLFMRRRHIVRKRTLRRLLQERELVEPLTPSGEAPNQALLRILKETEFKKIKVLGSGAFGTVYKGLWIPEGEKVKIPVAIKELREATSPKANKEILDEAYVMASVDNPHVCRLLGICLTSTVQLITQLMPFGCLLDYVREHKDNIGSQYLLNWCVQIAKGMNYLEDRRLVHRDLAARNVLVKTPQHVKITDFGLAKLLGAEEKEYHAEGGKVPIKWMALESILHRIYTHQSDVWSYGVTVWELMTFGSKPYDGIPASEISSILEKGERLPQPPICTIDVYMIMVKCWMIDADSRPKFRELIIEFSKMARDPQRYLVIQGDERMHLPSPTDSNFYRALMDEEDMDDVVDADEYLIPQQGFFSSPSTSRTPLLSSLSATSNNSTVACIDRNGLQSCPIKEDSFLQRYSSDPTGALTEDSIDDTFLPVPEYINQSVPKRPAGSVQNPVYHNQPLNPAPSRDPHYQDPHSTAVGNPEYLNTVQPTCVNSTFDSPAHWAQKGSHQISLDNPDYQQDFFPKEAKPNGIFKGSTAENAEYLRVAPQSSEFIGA
Chain of Follistatin-related protein 3 (Homo sapiens) (O95633 whole entry, looked up): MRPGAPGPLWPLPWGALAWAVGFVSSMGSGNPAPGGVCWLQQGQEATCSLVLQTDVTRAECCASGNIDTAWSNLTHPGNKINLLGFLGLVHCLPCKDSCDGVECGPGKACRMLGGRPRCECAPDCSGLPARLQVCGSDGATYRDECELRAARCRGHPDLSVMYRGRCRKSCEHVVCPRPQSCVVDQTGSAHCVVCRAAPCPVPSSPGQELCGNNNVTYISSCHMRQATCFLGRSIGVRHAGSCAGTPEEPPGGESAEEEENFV

As to `CN(C)C(=O)[C@@]1(CCS(=O)(=O)c2ccccc2)N=C(c2ccc(OCCCO)cc2)O[C@H]1c1ccccc1CN=[N+]=[N-]`, the composite z-score in assay [1] is 1.02; in assay [2], 0.182; in [3], 0.286; in assay [5] it was 1.41; in assay [6], 1.36; in assay [7], 0.27. Further, the composite z-score was found to be 0.922 in assay [8], 0.52 in [9] and 0.69 in [10]. In assay [4], the z-score is -0.863 (inactive).
Consider `NC(=O)NCC#Cc1ccc2c(c1)[C@]1(C(=O)N2)[C@H](c2ccc(O)cc2)N2[C@H](c3ccccc3)[C@H](c3ccccc3)OC(=O)[C@H]2[C@@H]1C(N)=O`, for which the composite z-score in assay [1] was 0.855; in assay [2], 0.431; in assay [3], 0.55; in [5] it was -0.0652; in [6], -1.08; in assay [7] it was -0.341. Moreover, the composite z-score was -0.934 in assay [8], -0.343 in [9] and 0.286 in assay [10]. In assay [4], the z-score is -0.278 (inactive).
On to `C=C[C@H](C)[C@H](OC(=O)Nc1ccc(SC)cc1)c1ccc(O)c2ccccc12`, for which the composite z-score in [1] is 0.454; in [2], -0.579; in assay [3] it was -0.121; in assay [5] it was 0.0716; in assay [6] it was -0.266; in assay [7], -0.0236. Besides, the composite z-score is 0.284 in assay [8], 0.159 in assay [9] and 0.289 in assay [10]. Besides, the z-score in assay [4] is -2.12 (inactive).
With `COC(=O)[C@@]1(Cc2ccc(F)cc2)[C@H]2c3cc(C(=O)N4CCCC4)n(Cc4ccccc4)c3C[C@H]2CN1C(=O)c1ccccc1`, the composite z-score in assay [1] was 0.122; in assay [2], 0.411; in [3], 1.28; in assay [5], 0.674; in [6] it was 0.376; in assay [7] it was 0.231. Also, the composite z-score in assay [8] is 0.761; in assay [9], -0.401; in assay [10], 0.628. Further, in assay [4], the z-score was -2.67 (inactive).
Turning to `NC(=O)NCC#Cc1ccc2c(c1)[C@]1(C(=O)N2)[C@H](c2ccc(O)cc2)N2[C@H](c3ccccc3)[C@H](c3ccccc3)OC(=O)[C@H]2[C@@H]1C(=O)NC[C@H](O)c1ccccc1`, the composite z-score was -0.227 in assay [1]; 0.004 in assay [2]; 0.725 in assay [3]; -1.39 in assay [5]; -0.964 in [6]; -1.2 in assay [7]. Also, the composite z-score was -2.26 in assay [8], -1.53 in assay [9] and -1.82 in assay [10]. Also, the z-score in assay [4] was -0.647 (inactive).
`COc1ccc([Si](C)(C)[C@@H]2[C@@H](CCO)O[C@]3(C(=O)N(Cc4ccccc4)c4ccc(N5CCCCC5=O)cc43)[C@H]2C)cc1`: the composite z-score was 0.883 in assay [1]; -0.107 in [2]; -0.0137 in assay [3]; 0.959 in [5]; 1.1 in [6]; 0.197 in assay [7]. Also, the composite z-score came to 0.962 in assay [8], 0.218 in assay [9] and 0.796 in [10]. In addition, in [4], the z-score is -4.14 (inactive).
For the molecule `CCCCC(=C=CC[C@H](O)c1ccccc1OCCO)C[C@H](O)c1ccccn1`, the composite z-score was 1.36 in [1]; -0.127 in assay [2]; 0.211 in assay [3]; 0.551 in assay [5]; -0.251 in assay [6]; 0.324 in assay [7]. Also, the results for the composite z-score in assay [8], in assay [9] and in assay [10] were 0.549, -0.0601 and 1.54, respectively. Also, the z-score in assay [4] was -0.471 (inactive).
Turning to `[N-]=[N+]=NCc1ccccc1C[C@]1(C(=O)NCCN2CCOCC2)N=C(c2ccc(OCCCO)cc2)O[C@H]1c1ccccc1`, the composite z-score in [1] was 1.69; in assay [2] it was 0.103; in assay [3], 0.826; in assay [5], 1.04; in assay [6] it was 1.28; in assay [7], -0.329. Besides, the results for the composite z-score in assay [8], in assay [9] and in assay [10] were 0.0637, -0.781 and 0.527, respectively. In assay [4], the z-score was -0.326 (inactive).
Turning to `Cc1ccc(S[C@]2(C(=O)O)CC(=O)N(Cc3ccccc3C(F)(F)F)[C@@H]2c2ccc(CO)cc2)cc1`, the composite z-score in [1] was -0.809; in assay [2] it was -0.0885; in assay [3], 1.08; in [5], -0.628; in assay [6], -0.926; in [7] it was -1.01. The composite z-score was -0.894 in assay [8], -1.03 in [9] and 1 in assay [10]. Also, the z-score in assay [4] is 0.0922 (inactive).
Regarding `COc1ccc([Si](C)(C)[C@H]2[C@H](CCO)O[C@@]3(C(=O)N(Cc4cccc(N5CCOC5=O)c4)c4ccccc43)[C@@H]2C)cc1`, the composite z-score in [1] was 1.17; in [2], -0.165; in [3], -0.339; in [5], 0.997; in assay [6], 0.808; in [7], 0.0733. The composite z-score in assay [8] is 0.493; in [9] it was 0.581; in [10] it was -0.419. For the same molecule, in [4], the z-score was -0.91 (inactive).
Take `COCC1=C([C@H](O)CCc2ccccc2)[C@H](CO)[C@@H]2C(=O)N(C)C(=O)[C@@H]2C1`: the composite z-score in assay [1] is -0.129; in assay [2], -0.541; in assay [3] it was -0.578; in assay [5], 0.397; in [6], 0.189; in assay [7] it was 0.456. Besides, the composite z-score in assay [8] is 0.0826; in assay [9], 0.408; in assay [10], 0.42. Besides, in [4], the z-score was 0.559 (inactive).
